Growth data for seven molecules are collected here from PubChem BioAssay (NCI).

Molecules are shown by their SMILES. This is part of a sample that, as a whole, favours compounds with a hit. Of some 83,000 tested, about 20% had one in any assay.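 96-well plates, one dose, 48 hours. Percent growth reported; active if below 10.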 Values without a mark were called inactive. The source made the active and inactive calls.

Some test systems named below: NCI-H23 lung; NCI-H226 lung; NCI-H322M lung; HOP-62 NSCLC; NCI-H460 lung; HOP-92 NSCLC; NCI-H522 lung; A549/ATCC NSCLC; 786-0 renal; COLO 205 colon; DU-145 prostate; K-562 leukemia; MALME-3M melanoma; MDA-MB-231 breast; SF-268 CNS; SF-295 CNS; SF-539 CNS; UACC-257 melanoma; M14 melanoma.
Experiment in all cases: NCI-60 one-dose screen, 48 h (100 = growth as untreated, 0 = no growth, -100 = all killed)
What all share (settings): 10 µM

In the case of `CC(C)C1=C[C@@]23CC[C@@H]4[C@](C)(CCC[C@]4(C)C(=O)NCc4ccccc4)[C@H]2C[C@@H]1[C@H]1C(=O)OC(=O)[C@H]13`, the growth was 23% in the experiment on NCI-H23 lung; 76.1% with NCI-H226 lung; 102% with NCI-H322M lung; 57.2% with HOP-62 NSCLC; 17.6% in the experiment on NCI-H460 lung; 64.7% in the experiment on HOP-92 NSCLC. In addition, the growth in the experiment with NCI-H522 lung is 17%; with A549/ATCC NSCLC, 33.7%; in the experiment on 786-0 renal it was 70.5%; with COLO 205 colon, 79.6%; with DU-145 prostate it was 55.3%; in the experiment with K-562 leukemia it was 21.5%. Further, the growth in the experiment on MALME-3M melanoma was 87%; in the experiment with MDA-MB-231 breast, 77.1%; in the experiment on SF-268 CNS, 46.6%; in the experiment on SF-295 CNS it was 17.8%; in the experiment on SF-539 CNS, 63.2%; with UACC-257 melanoma, 82.1%. Further, the growth in the experiment with M14 melanoma was 54.3%.

Regarding `COc1cc2c3c(n(CCCN4CCOCC4)c(=O)c2cc1OC)-c1nc2c(cc1C3=O)OCO2`, the growth was 4.12% (active) in the experiment with NCI-H23 lung; 6.34% (active) in the experiment on NCI-H226 lung; 41% in the experiment with NCI-H322M lung; -12.4% (active) in the experiment on HOP-62 NSCLC; -15.4% (active) with NCI-H460 lung; -2.4% (active) in the experiment on HOP-92 NSCLC. Also, the growth in the experiment on NCI-H522 lung is 39.9%; in the experiment on A549/ATCC NSCLC, 19%; in the experiment with 786-0 renal, -6.02% (active); in the experiment with COLO 205 colon, 13%; in the experiment with DU-145 prostate, 3.38% (active); in the experiment on K-562 leukemia, 25.9%. In addition, the growth in the experiment on MALME-3M melanoma was 40.2%; in the experiment on MDA-MB-231 breast it was 6.41% (active); in the experiment on SF-268 CNS, 21.9%; with SF-295 CNS, -30.8% (active); in the experiment with SF-539 CNS, -38.7% (active); in the experiment on UACC-257 melanoma it was 51%. The growth with M14 melanoma was 13.4%.

As to `COc1ccc(C(=O)/C=C/c2cc(C(F)(F)F)cc(C(F)(F)F)c2)cc1S(N)(=O)=O`, the growth in the experiment on NCI-H23 lung is -86.1% (active); in the experiment on NCI-H226 lung it was -69.7% (active); in the experiment on NCI-H322M lung, -73.8% (active); in the experiment with HOP-62 NSCLC, -44.7% (active); in the experiment on NCI-H460 lung it was -24% (active); with HOP-92 NSCLC, -37.9% (active). Moreover, the growth is -67.7% (active) with NCI-H522 lung; -11.7% (active) in the experiment on A549/ATCC NSCLC; -69.2% (active) in the experiment on 786-0 renal; -66.1% (active) in the experiment on COLO 205 colon; -41.4% (active) in the experiment with DU-145 prostate; 8.85% (active) in the experiment on K-562 leukemia. Besides, the growth in the experiment with MALME-3M melanoma is -94.7% (active); in the experiment with MDA-MB-231 breast it was -77.8% (active); with SF-268 CNS, 6.18% (active); with SF-295 CNS, -86% (active); in the experiment with SF-539 CNS, -98.4% (active); with UACC-257 melanoma it was -55.5% (active). The growth with M14 melanoma was -75.8% (active).

As to `CCOC(=O)CNC(=O)CN(Cc1ccccc1)C(=O)[C@@]1(C)CCC[C@]2(C)[C@H]3CC4C(C(C)C)=C[C@]3(CC[C@H]21)[C@@H]1C(=O)CCC(=O)[C@H]41`, the growth was 48.9% in the experiment on NCI-H23 lung; 49.3% in the experiment on NCI-H226 lung; 86.5% in the experiment on NCI-H322M lung; 92.3% in the experiment with HOP-62 NSCLC; 65% in the experiment on NCI-H460 lung; 80.5% in the experiment on HOP-92 NSCLC. Besides, the growth in the experiment on NCI-H522 lung was 36.7%; in the experiment with A549/ATCC NSCLC it was 65%; in the experiment on 786-0 renal, 78.1%; with COLO 205 colon it was 79.4%; in the experiment with DU-145 prostate, 92.6%; with K-562 leukemia it was 25.3%. In addition, the growth in the experiment with MALME-3M melanoma is 83%; with MDA-MB-231 breast, 64.8%; with SF-268 CNS it was 64.7%; in the experiment with SF-295 CNS, 54.4%; with SF-539 CNS, 77.2%; in the experiment on UACC-257 melanoma it was 70.2%. For the same molecule, the growth in the experiment with M14 melanoma is 72.2%.

`COc1ccc(CN2[C@H](C(=O)NCc3ccc(C(=O)NO)cc3)Cc3c([nH]c4ccccc34)[C@H]2C2CC2)cc1`: the growth in the experiment on NCI-H23 lung was 52.3%; with NCI-H226 lung it was 55.8%; in the experiment with NCI-H322M lung, 59.4%; with HOP-62 NSCLC it was 63.1%; with NCI-H460 lung, 33.6%; in the experiment on HOP-92 NSCLC, 40.1%. The growth was 22.2% in the experiment on NCI-H522 lung; 61.3% with A549/ATCC NSCLC; 61.7% with 786-0 renal; 47.3% with COLO 205 colon; 57% in the experiment on DU-145 prostate; 26.2% with K-562 leukemia. Moreover, the growth was 30.4% in the experiment on MALME-3M melanoma; 54.5% in the experiment with MDA-MB-231 breast; 64.9% in the experiment on SF-268 CNS; 45.5% with SF-295 CNS; 41.6% in the experiment with SF-539 CNS; 43.4% in the experiment on UACC-257 melanoma. The growth in the experiment with M14 melanoma is 49.6%.

On to `O=C1c2ccccc2C(=O)c2c1c(C(=O)c1ccc(Cl)cc1)n1c2ccc2c3ccccc3ccc21`, for which the growth in the experiment on NCI-H23 lung is 96%; in the experiment on NCI-H226 lung, 103%; with NCI-H322M lung it was 113%; in the experiment on HOP-62 NSCLC, 92.5%; in the experiment on NCI-H460 lung it was 109%; in the experiment with HOP-92 NSCLC, 98.6%. Also, the growth in the experiment on NCI-H522 lung is 93.5%; in the experiment with A549/ATCC NSCLC, 102%; with 786-0 renal, 110%; in the experiment on COLO 205 colon, 128%; with DU-145 prostate, 108%; in the experiment with K-562 leukemia, 106%. Further, the growth with MALME-3M melanoma was 101%; in the experiment on MDA-MB-231 breast, 89.9%; with SF-268 CNS, 105%; with SF-295 CNS, 99.1%; in the experiment on SF-539 CNS, 88.5%; with UACC-257 melanoma, 107%. Also, in the experiment on M14 melanoma, the growth is 107%.

Take `CCCn1c(=O)c2[nH]c(-c3ccc(OCc4nc5ccc(F)cc5[nH]4)cc3)nc2n(CCC)c1=O`: the growth is 26.3% in the experiment with NCI-H23 lung; -36.1% (active) in the experiment with NCI-H226 lung; 23.8% in the experiment on NCI-H322M lung; -19.4% (active) in the experiment with HOP-62 NSCLC; -50.8% (active) in the experiment with NCI-H460 lung; -27.5% (active) with HOP-92 NSCLC. In addition, the growth in the experiment on NCI-H522 lung was 24.3%; with A549/ATCC NSCLC, 36%; in the experiment on 786-0 renal, -87.2% (active); with COLO 205 colon, 25.5%; in the experiment with DU-145 prostate, 34.2%; in the experiment on K-562 leukemia, 34.9%. Besides, the growth in the experiment with MALME-3M melanoma is -52.2% (active); in the experiment with MDA-MB-231 breast it was -46.7% (active); in the experiment with SF-268 CNS, 46.5%; in the experiment on SF-295 CNS, 10.6%; in the experiment on SF-539 CNS, -68.9% (active); in the experiment on UACC-257 melanoma, 31.9%. Moreover, the growth with M14 melanoma is 44.7%.
